Screening data as filed in PubChem BioAssay.
GAA glycogen mod: qHTS Assay for Inhibitors and Activators of Human alpha-Glucosidase Cleavage of Glycogen. Lysosomal alpha-glucosidase (Homo sapiens), P10253. recombinant GAA, glycogen substrate, Amplex Red glucose oxidase fluorescence. Potency, µM (top dose mostly 76.4 µM), for the others: at the top dose activity change, negative = inhibition, usual class: inhibitors. 0.38% of 300,000 active. AID 2100, 2009;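 also: potency is read from the fitted curve at half-maximal effect; 0% = full enzyme reaction and -100% = no-enzyme basal signal; the screen sought inhibitors and activators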
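Natural-substrate format: glycogen cleavage by 4 nM human enzyme, glucose read by Amplex Red coupling (Ex 573, Em 610 nm). Normalized to enzyme and no-enzyme controls.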
GAA inh: qHTS Assay for Inhibitors of Human alpha-Glucosidase as a Potential Chaperone Treatment of Pompe Disease | Lysosomal alpha-glucosidase (Homo sapiens), P10253 | purified human GAA, 4-MU-alpha-glucoside fluorescence | Potency, µM (highest dose often 76.9 µM), for inactives: at the highest dose activity change, negative = inhibition, actives largely listed as inhibitors | 0.005% of 200,000 active;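 also: potency is read from the fitted curve at half-maximal effect; plate controls were uninhibited enzyme wells for no effect and no-enzyme background for full effect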
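Fluorescence at Ex 365/Em 440 nm from 4-methylumbelliferone reported enzyme activity after 20 min at room temperature. Reactions used 4 nM enzyme and 400 uM substrate at pH 5.0; curves fitted with the Hill equation.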
aGlu spleen mod: qHTS Assay for Inhibitors and Activators of Human alpha-Glucosidase From Spleen Homogenate. Lysosomal alpha-glucosidase (Homo sapiens), P10253. human spleen homogenate, 4-MU-alpha-glucoside fluorescence. Potency, µM (titrated, usually from 79.9 µM), for inactives: top-dose activity change, negative = inhibition, usual class: inhibitors. 0.006% of 240,000 active. AID 2112, 2009;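 also: potency is read from the fitted curve at half-maximal effect; 0% = enzyme with vehicle and -100% = no enzyme basal signal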
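Human spleen homogenate (1 ug) with 4-methylumbelliferyl-alpha-D-glucopyranoside (1 mM final) in 50 mM citrate/phosphate pH 5.0, 0.01% Tween-20; 40 min at 37 C. Stopped at pH 10; 4-MU fluorescence Ex 365/Em 440 nm; AC50 by Hill fit.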
PKM2 activator: qHTS Assay for Activators of Human Muscle isoform 2 Pyruvate Kinase. AID 1631, 2009. purified PKM2, Kinase-Glo ATP luminescence, activation; response scale: 0% is enzyme alone, no compound. 0.34% of 260,000 active. Pyruvate kinase PKM (Homo sapiens), P14618. Potency, µM (highest dose often 57.5 µM), for inactives: top-dose activation, hits mostly activators; also: potency is read from the fitted curve at half-maximal effect; % is scaled to controls: 0 for no effect and ±100 for the full control effect; nearly all actives have a fitted effect of over 55% in size
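ATP formation by purified human PK-M2, quantified via coupled luciferase luminescence after 1 h at room temperature with 0.1 mM ADP and 0.5 mM PEP final.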
GALK inh: qHTS Assay for Inhibitors of Human Galactokinase (GALK); 0.007% of 270,000 active; Potency, µM (series often up to 57.5 µM), inactives show at the top dose activity change, negative = inhibition, usual class: inhibitors; P51570; Purified GALK, Kinase-Glo residual ATP luminescence; also: potency is read from the fitted curve at half-maximal effect; % is scaled to controls: 0 for no effect and ±100 for the full control effect
Target sequence (P51570 whole entry, looked up): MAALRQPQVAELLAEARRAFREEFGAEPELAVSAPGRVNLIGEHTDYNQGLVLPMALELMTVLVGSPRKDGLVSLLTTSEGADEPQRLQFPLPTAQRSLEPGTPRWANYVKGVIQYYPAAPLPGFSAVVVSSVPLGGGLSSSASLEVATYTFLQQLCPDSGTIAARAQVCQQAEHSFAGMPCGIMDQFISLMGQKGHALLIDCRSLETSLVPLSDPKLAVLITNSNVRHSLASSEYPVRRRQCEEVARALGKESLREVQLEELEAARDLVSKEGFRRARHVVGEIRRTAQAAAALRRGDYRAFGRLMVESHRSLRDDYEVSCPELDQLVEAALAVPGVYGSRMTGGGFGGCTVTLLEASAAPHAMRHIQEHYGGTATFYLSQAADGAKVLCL
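5 nM enzyme, 35 uM ATP, 100 uM galactose, 20 mM HEPES pH8.0, 5 mM MgCl2; 1 h RT; residual ATP by Kinase-Glo Plus luminescence, qHTS format.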
HeLa tox: Secondary assay for Activators of Human Pyruvate Kinase M2 isoform - Cell Titer Glo cytotoxicity assay. shares compounds with PKM2 activator. HeLa viability, CellTiter-Glo ATP luminescence, 24 h. activity change, negative = cytotoxicity, % at 57.5 µM. 230 tested, under 10 active; also: % of control where 0% means no effect
Starred values were filed as active, the others as inactive; ? = inconclusive; nt = no result given; [ ] = dose if it differs, or a comment. In the library only some 0.63% were active in any assay of this set; here they are far more common. Calls follow the shape of the dose curve; as a rule, active = well fitted curve in the direction sought with a large enough effect; inconclusive = small, poorly fitted or top-dose-only effect, or another doubt; inactive = no such curve, though single readings can be large; an effect the other way counts as inactive or inconclusive.

SMILES | GAA glycogen mod | GAA inh | aGlu spleen mod | PKM2 activator | GALK inh | HeLa tox
O=S(=O)(NCC1CN(S(=O)(=O)c2c(F)cccc2F)C1)c1ccc2c(c1)OCCO2 | nt | nt | nt | nt | nt | -6.2
Cn1cc(CCC(=O)NC2CC(C)(C)Cc3c2cnn3-c2ccc(F)cc2)cn1 (centres undefined) | nt | nt | nt | -0.9% | -2.6% | nt
O=C1CN(S(=O)(=O)c2ccc3c(c2)OCCO3)CCN1S(=O)(=O)c1c(F)cccc1F | nt | nt | nt | nt | nt | -13.1
CCOc1ccc(C(=O)N2CCN(Cc3ccccc3)CC2)cc1 | -6.3% | -3.5% | 2.7% | 5.62µM* | 2.1% | 0.0
Cc1ccc(S(=O)(=O)Nc2ccc3c(c2)n(C)c(=O)n3C)cc1 | 0.3%[76.3 µM] | nt | nt | 9.8% | 0.9% | nt
O=C(c1ccc2c(c1)OCCO2)N1CCN(S(=O)(=O)c2c(F)cccc2F)CC1 | nt | nt | nt | nt | nt | ?
Cn1c(N)c(C(=O)CSc2ccc3c(c2)OCCO3)c(=O)n(C)c1=O | 0.0% | -2.4% | -17.1% | 3.55µM* | 2.4% | 0.5
Cc1ccccc1NC(=O)CN1CCOCC1 | nt | nt | nt | 0.0% | 0.0% | nt
O=C1OC2(c3cc(I)c(O)c(I)c3Oc3c2cc(I)c(O)c3I)c2c(Cl)c(Cl)c(Cl)c(Cl)c21 | nt | nt | 1.4% | nt | nt | nt
CCn1c(C)cc(/C=C2/NC(=O)N(Cc3ccccc3F)C2=O)c1C | -12.2% | -3.5% | -6.1% | 7.3% | nt | nt
COc1ccc(N2CCN(CCCNC(=O)c3nnc(Cc4ccc(F)cc4)o3)CC2)cc1 | -6.3%[76.3 µM] | nt | nt | nt | nt | nt
Cc1oc(=O)c(NC(=O)c2ccc(Cl)cc2)cc1C(=O)c1ccccc1 | -26.2% | 3.2% | -4.9% | 6.31µM* | 4.2% | 2.2
CNc1c([N+](=O)[O-])cnn1-c1ccccc1Cl | 4.8% | -9.0% | -1.7% | ? | 2.1% | nt
Cc1ccc(OCC(=O)Nc2ccc3nc(SCC(=O)N(C)c4ccccc4)sc3c2)cc1 | 7.3%[76.3 µM] | nt | nt | nt | nt | nt
O=S(=O)(NCCCCCNS(=O)(=O)c1c(F)cccc1F)c1ccc2c(c1)OCCO2 | nt | nt | nt | nt | nt | -1.7
COc1cccc(S(=O)(=O)N2CCN(S(=O)(=O)c3ccc4c(c3)OCCO4)CC2)c1 | nt | nt | nt | nt | nt | 2.1
S=C(c1ccc(-c2ccc(Cl)cc2Cl)o1)N1CCCC1 | 5.4% | -5.2% | -9.0% | 8.91µM* | 1.7% | 4.6
O=S(=O)(c1c(F)cccc1F)C1CCN(S(=O)(=O)c2ccc3c(c2)OCCO3)CC1 | nt | nt | nt | nt | nt | -9.2
CN(C)C1CCN(CCCOc2ccc(-c3ccc(C#N)cc3)cc2)C1 (centres undefined) | nt | nt | -1.9% | nt | nt | nt
CC(C)n1c(NCc2ccccc2O)nc2ccccc21 | nt | nt | nt | 4.8% | -0.6% | nt
CCCCCCCCOc1ccc(C2CC(=O)NC2=O)cc1 (centres undefined) | 16.7%[76.3 µM] | nt | nt | -0.3% | -1.8% | nt
COc1c(Cl)cc(C(=O)N(Cc2ccc(C)o2)C2CCS(=O)(=O)C2)cc1Cl (centres undefined) | 10.7%[76.3 µM] | nt | nt | nt | nt | nt
CCOc1ccc(CN2CCN(C(=O)c3ccccc3)CC2)cc1 | -4.1% | -7.5% | -5.1% | 1.1% | -1.2% | nt
COC(=O)[C@@]1(Cc2ccc(F)cc2)[C@H]2c3cc(C(=O)N(C)C)n(Cc4ccccc4)c3C[C@H]2CN1C(=O)c1ccccc1 | -4.2% | -4.2% | 6.8% | 0.8% | nt | nt
O=c1c2cc(Br)ccc2[nH]c(=S)n1Cc1cccnc1 | 0.4% | -2.7% | -1.2% | ? | -5.0% | nt
SMILES | GAA glycogen mod | GAA inh | aGlu spleen mod | PKM2 activator | GALK inh | HeLa tox
O=C(CSc1oc(-c2ccc(F)cc2)nc1S(=O)(=O)c1ccc(Cl)cc1)c1ccccc1 | 7.9%[76.3 µM] | nt | nt | nt | nt | nt
O=S(=O)(c1ccc2c(c1)OCCO2)N1CCCN(S(=O)(=O)c2c(F)cccc2F)CC1 | nt | nt | nt | nt | nt | -13.3
COc1ccc(C(=O)NCCN2C(=O)S/C(=C\c3cccnc3)C2=O)cc1[N+](=O)[O-] | 4.8% | nt | 4.7% | 3.55µM* | 0.1% | -8.5
COc1ccc(CCN2C(=O)CSC2c2ccc(OC)c(OC)c2)cc1OC (centres undefined) | 3.6% | 1.6%[15.4 µM] | -0.8% | -0.5% | 5.6% | nt
COc1cc2cc(C#N)c(SCC(=O)Nc3cc(C)on3)nc2cc1OC | 11.6% | nt | nt | 0.224µM* | -5.2% | -5.1
CCCN1C(=O)S/C(=C/c2ccc(N3CCOCC3)o2)C1=O | -25.5% | nt | 7.8% | 1µM* | -1.8% | 0.2
Cc1ccccc1CNC(=O)Nc1cccs1 | ? | 5.1% | -0.2% | ? | -2.4% | nt
COc1ccc(/C=N/Nc2nc3ccccc3[nH]2)cc1OC | ? | -2.4% | 1.7% | 0.1% | 1.8% | nt
Cc1nnc2sc(SCC(=O)Nc3nccs3)nn2c1=O | 4.7% | 0.0% | 4.8% | 1.41µM* | 2.2% | 0.0
CCc1ccc(S(=O)(=O)c2nnn(-c3cccc(C)c3)c2N)cc1 | 4.6%[76.3 µM] | nt | nt | nt | nt | nt
O=C(c1ccc(Br)cc1)N1CCN(Cc2ccccc2)CC1 | -9.3%[76.3 µM] | nt | nt | 0.8% | -1.8% | nt
Cc1ccc(NS(=O)(=O)c2cc3c4c(cccc4c2)C(=O)NC3=O)cc1C | -0.5% | -1.4% | -1.7% | 3.98µM* | nt | ?
O=S(=O)(c1ccc2c(c1)OCO2)N1CCN(S(=O)(=O)c2c(F)cccc2F)CC1 | nt | nt | nt | nt | nt | ?
